Screens from PubChem.
BAZ2B inh = qHTS Assay for Inhibitors of BAZ2B; Bromodomain adjacent to zinc finger domain protein 2B (Homo sapiens), Q9UIF8; 4.4% of 360,000 active; AlphaScreen BAZ2B-H3K14Ac peptide displacement; Potency, µM (doses to about 114 µM), most hits filed as inhibitors; AID 504333, 2011; also: nearly all actives have a fitted effect of over 60% in size
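Complex of BAZ2B and biotin-H3K14Ac (50 nM apiece) forms over 30 min at RT, then faces library compounds up to 110 uM for another 30 min; AlphaScreen beads added, 20 min dark incubation, luminescence read.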
JMJD2A Tudor = qHTS Assay for Inhibitors of JMJD2A-Tudor Domain. Lysine-specific demethylase 4A (Homo sapiens), O75164. AlphaScreen JMJD2A-Tudor / H3K4me3 peptide binding. Potency, µM (highest dose often 114 µM), hits mostly inhibitors. 4.4% of 390,000 active. AID 504339, 2011; also: nearly all actives have a fitted effect of over 50% in size
Sfp inh = qHTS Assay for Inhibitors of Bacillus subtilis Sfp phosphopantetheinyl transferase (PPTase) | 4'-phosphopantetheinyl transferase ffp (Bacillus subtilis), Q9F4F7 | Biochemical Sfp PPTase activity, qHTS | Potency, µM, actives largely listed as inhibitors | 3.5% of 310,000 active;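 also: the enzyme is Sfp with the accession as filed and its product quenches rhodamine fluorescence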
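Sfp 15 nM + cpd, 15 min RT; start w/ rhodamine-CoA 5 uM, BHQ-2-YbbR 12.5 uM (final); 50 mM Hepes pH 7.6, 10 mM MgCl2, 0.01% NP-40, 0.01% BSA; read 525/598 nm at 0 and 30 min.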
HP1b binding inh = HTS for Inhibitors of HP1-beta Chromodomain Interactions with Methylated Histone Tails. Chromobox protein homolog 1 (Homo sapiens), P83916. AlphaScreen HP1-beta / biotin-H3K9me3 peptide binding. Potency, µM (doses to about 114 µM), usual class: inhibitors. 0.56% of 390,000 active. AID 540317, 2011; also: nearly all actives have a fitted effect of over 70% in size
Target sequence (P83916 whole entry, looked up): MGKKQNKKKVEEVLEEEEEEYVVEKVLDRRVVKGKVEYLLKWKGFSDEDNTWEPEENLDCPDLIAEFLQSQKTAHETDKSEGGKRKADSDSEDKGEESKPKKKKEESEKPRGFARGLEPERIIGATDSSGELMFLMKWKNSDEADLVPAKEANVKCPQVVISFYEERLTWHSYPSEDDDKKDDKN
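AlphaScreen: HP1-beta (50 nM) preformed 30 min with biotin-H3(1-18)K9me3 peptide (50 nM) in PBS pH 7.4, 0.01% Tween-20. Compound added for 30 min at RT, then streptavidin donor/nickel chelate acceptor beads (10 ug/mL) for 30 min.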
L3MBTL1 inh = qHTS Assay for the Inhibitors of L3MBTL1. Lethal(3)malignant brain tumor-like protein 1 (Homo sapiens), Q9Y468. AlphaScreen L3MBTL1–H3K9me1 peptide binding. Potency, µM (highest dose often 57.1 µM), actives largely listed as inhibitors. 0.66% of 230,000 active. AID 485360, 2010; also: nearly all actives have a fitted effect of over 60% in size
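Displacement of a biotinylated histone H3(1-15) peptide monomethylated at Lys9 (75 nM) from L3MBTL1 (50 nM) was measured by AlphaScreen after a 30 min room-temperature compound incubation; cefsulodin titration served as intraplate control.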
G9a inh = qHTS Assay for Inhibitors of Histone Lysine Methyltransferase G9a; Potency, µM (highest dose often 102 µM), usual class: inhibitors; AID 504332, 2011; G9a H3K9 monomethylation, AlphaScreen, 2 h; 8.8% of 350,000 active; Histone-lysine N-methyltransferase EHMT2 (Homo sapiens), Q96KQ7; also: nearly all actives have a fitted effect of over 75% in size
Target sequence (Q96KQ7 913-1193 limits assumed): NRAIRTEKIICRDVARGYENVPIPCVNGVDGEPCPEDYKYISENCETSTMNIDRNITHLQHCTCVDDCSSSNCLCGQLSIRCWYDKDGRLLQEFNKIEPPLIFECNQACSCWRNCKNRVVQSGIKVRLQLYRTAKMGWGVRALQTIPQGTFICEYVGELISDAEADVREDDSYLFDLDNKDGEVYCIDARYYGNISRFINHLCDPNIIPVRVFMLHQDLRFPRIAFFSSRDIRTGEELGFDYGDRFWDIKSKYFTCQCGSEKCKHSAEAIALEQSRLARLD
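AlphaScreen read-out: biotin-H3K9 peptide (500 nM) methylation by 20 nM enzyme with 20 uM SAM, 2 h at room temperature after 15 min compound preincubation; anti-monomethyl H3K9 antibody plus donor/acceptor beads, 10 min dark.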
A number is an active result; – = inactive; ? = inconclusive; · = no result given; ! = a repeat was not active; [ ] = remark or other dose. Compounds with a hit are over-represented: about 12% of the library has one in this group of screens. Calls follow the shape of the dose curve; as a rule, active = well fitted curve in the direction sought with a large enough effect; inconclusive = small, poorly fitted or top-dose-only effect, or another doubt; inactive = no such curve, though single readings can be large; an effect the other way counts as inactive or inconclusive.

SMILES	BAZ2B inh	JMJD2A Tudor	Sfp inh	HP1b binding inh	L3MBTL1 inh	G9a inh
Cc1ccc(Cl)cc1N1CCN(CCCNc2ncnc3onc(-c4ccc(Cl)cc4)c23)CC1	–	–	·	–	·	–
O=C(c1ccco1)N1CCC2(CC1)CCN(c1ccccn1)CC2	·	·	–	·	·	–[12.7 µM]
CCN(CC)CCN(C(=O)CCS(=O)(=O)c1ccccc1)c1nc2cc(C)cc(C)c2s1	–	–	–	–	·	35µM
COc1ccc(Nc2c(-c3ccccn3)nc3ccc(Cl)cn23)cc1	1.6µM	?	·	–	·	–
COc1ccc(-c2coc3c(CN4CCCCC4)c(O)c(CN4CCCCC4)c(O)c3c2=O)cc1	–	·	16µM	·	–	–[12.7 µM]
CCN(CC)C(=O)c1sc(NC(=O)c2ccc(OC)c([N+](=O)[O-])c2)c(C#N)c1C	–	·	–	·	–	–
CCOC(=O)C1C(=O)NC(SCC(=O)OC)=C(C#N)C1c1ccccc1OCC (stereo unspecified)	–	–	–	–	·	–
CC1CCCCN1c1nnc(N)s1 (stereo unspecified)	–	–	–	–	–	–
CC(NC(=O)CN1CCN(S(=O)(=O)c2ccc(Br)cc2)CC1)c1ccccc1 (stereo unspecified)	–	–	·	–	?	–
CC(=O)C1=C(C)NC(SCC(=O)Nc2nc3ccccc3s2)=C(C#N)C1c1ccc(Cl)cc1 (stereo unspecified)	–	–	39.8µM	–	–	8.91µM
NCCCCCCNS(=O)(=O)c1cccc2c(Cl)cccc12	·	–	63µM!	–	·	–[12.7 µM]
CCCn1c(-c2ccc(F)cc2)nc2c(NCCN(C)C)nc(C)nc21	·	·	–	·	·	·
O=C(O)c1cccc(S(=O)(=O)Nc2cccc3ccccc23)c1	–	–	–	–	·	40µM
Cn1c(C(=O)N2CCN(C(=O)c3ccco3)CC2)cc2c(=O)n3ccccc3nc21	–	–	20µM	–	–[11.4 µM]	?
O=c1[nH]c(-[n+]2ccccc2)c(/C=N/N=C(\[O-])c2ccccc2)s1	–	–	–	–	·	·
CCOCCCNCc1ccc(OC)cc1	?	4µM	–	–	·	–[12.7 µM]
Cc1ccc2[nH]c(C(=O)N3CCN(C(c4ccccc4)c4ccccc4)CC3)cc2c1	–	–	–	–	–	·
O=C(NC1CCS(=O)(=O)C1)Oc1ccc(Cl)cc1 (stereo unspecified)	–	–	–	–	·	–
Oc1ccccc1/C=N/Nc1nn[nH]n1	44.7µM	56.2µM	–	–	–	39.8µM
O=[N+]([O-])c1ccc2nc(NS(=O)(=O)c3ccc(Cl)cc3)sc2c1	?	–	–	–	·	14µM
O=C(COc1ccc(Br)cc1)Nc1cc(S(=O)(=O)N2CCCCC2)ccc1N1CCCCC1	–	–	–	–	–	–
CCc1ccc(NS(=O)(=O)c2ccc(-c3cc(C)no3)cc2)cc1	–	–	·	–	·	–
CC1=C(C(=O)OC2CCC(C)CC2)C(c2ccc(O)c([N+](=O)[O-])c2)NC(=O)N1 (stereo unspecified)	?	–	–	–	–	?
Cc1c(N/C=C(\Cl)C(=O)C(F)(F)F)c(=O)n(-c2ccccc2)n1C	?	–	22µM	–	·	25µM
O=c1c(-c2ccc(F)cc2)nc2cnc(N3CCNCC3)nc2n1Cc1ccc(F)cc1	·	·	?	·	·	–[0.501 µM]
SMILES	BAZ2B inh	JMJD2A Tudor	Sfp inh	HP1b binding inh	L3MBTL1 inh	G9a inh
CCn1c(N)c(C(=O)N2CCOCC2)sc1=S	–	–	44.7µM	?	–	10µM
O=C(NCc1ccncc1)C1=NN(c2ccccc2)C(=O)CC1	–	–	–	–	–	25µM
Nc1cc2ccncc2c2ccccc12	–	–	–	–	–	–
Cc1cc(NCCCn2ccnc2)n2nc(C)c(-c3ccc(Cl)cc3)c2n1	32µM	?	–	–	·	?
O=C1NC(=S)S/C1=C\C=C\c1ccc([N+](=O)[O-])o1	11µM	16µM	45µM	?	·	·
Cc1ccc2nc(N3CCOCC3)c(C=O)cc2c1	–	–	–	–	–	–
CCOc1ccc(NC(=O)C(C)Sc2nc3ncccc3o2)cc1 (stereo unspecified)	–	–	·	–	·	–
COc1ccc(N2CCN(C(=O)c3ccc(Cn4nc(C)c([N+](=O)[O-])c4C)o3)CC2)cc1	?	–	–	–	·	3.5µM
Cc1cccc2cc(CN(Cc3ccco3)C(=O)c3ccncc3)c(=O)[nH]c12	–	–	50µM	–	–[11.4 µM]	–[12.7 µM]
O=C(CSc1nnc(-c2ccc(F)cc2)o1)N1CCCCC1	–	–	–	–	·	–
CCn1c(C(=O)N2CCc3ccccc3C2)cc2sccc21	–	–	–	–	·	50µM
COc1ccc(NC(=O)CN(C)Cc2cccs2)cc1Cl	–	–	–	–	·	–
COC(=O)c1c(NC(=O)CCS(=O)(=O)c2ccccc2)sc2c1CCN(C)C2	–	–	–	–	·	?
S=c1[nH]nc(Cc2cccs2)n1-c1cccc2ccccc12	–	40µM	?	–	–	1.8µM
Cc1ccc(C2=NN(CCC(=O)NCCc3cccc(C)c3)C(=O)CC2)cc1	–	–	·	–	·	–
Cc1cnc(CNc2ccnc(-c3ccc(N(C)C)cc3)n2)cn1	·	·	–	·	·	·
Cn1c(-c2cnn(-c3ccccc3)c2N)n[nH]c1=S	–	?	?	–	–	28µM
Cc1cc([N+](=O)[O-])ccc1NCc1ccco1	–	?	–	–	–	?
CC(=O)NC(c1ccc2ccccc2c1)c1ccc2cccnc2c1O (stereo unspecified)	28µM	25µM	–	–	?	–
COc1cc(OC)c(NC(=O)Nc2c(C)n(C)n(-c3ccccc3)c2=O)cc1Cl	–	–	·	–	·	–
COc1ccc(OC)c(C2C(C(C)=O)=C(O)C(=O)N2CCC(=O)O)c1 (stereo unspecified)	50µM	?	–	–	·	?
COc1ccc(OC)c(NCc2cccn2-c2nnc(N3CCCCC3)s2)c1	–	50µM	·	?	·	8.9µM
